This is an account of results in PubChem BioAssay (NCATS).

The target in assay [1] is Bile acid receptor (Homo sapiens) (UniProt Q96RI1). Kind of assay: qHTS assay for small molecule agonists of farnesoid X receptor signaling (AID 588527).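 Also: series mostly up to about 77 µM; 0% = vehicle basal and 100% = reference agonist.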 Conditions: HEK293T FXR-UAS-bla, beta-lactamase ratio, 16 h; activation: stronger effect = higher value. The essentials:
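Quantitative HTS used FXR-UAS-bla HEK293T cells with 16 h compound incubation at 37 C. EC50 values came from concentration-response curves normalized to chenodeoxycholic acid.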
Background: qHTS replaces the single test concentration by a dilution series.

Assay [2] has as its target Glucocorticoid receptor (Homo sapiens) (UniProt P04150). Kind of assay: qHTS assay for small molecule agonists of glucocorticoid receptor signaling (AID 588532; active = well fitted curve in the direction sought with a large enough effect in the signal ratio, with a control signal flat; the % refers to the signal ratio;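 also: 100% = dexamethasone at 0.1 µM and 0% = DMSO only wells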). Conditions: HeLa MMTV-bla, beta-lactamase ratio, agonist, 18 h; activation: stronger effect = higher value, percent of dexamethasone control, DMSO zero. The essentials: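 Using MMTV-bla HeLa cells in medium with 1% stripped FBS and 25 mM HEPES, compounds were titrated and incubated overnight-length (18 h). Beta-lactamase cleavage of CCF4 was quantified by dual-emission fluorescence.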

Assay [3] deals with Vitamin D3 receptor (Homo sapiens) (UniProt P11473). Kind of assay: qHTS assay for small molecule agonists of vitamin D receptor signaling (AID 588543).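 Also: 0% = DMSO basal and 100% = reference agonist control.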 Put shortly: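 qHTS in agonist mode: compound titrations stimulate a VDR-driven β-lactamase reporter in HEK293T cells over 16 h at 37 °C. Response normalized to 50 nM 1α,25-dihydroxyvitamin D3 = 100%, DMSO = 0%; Hill fitting gives EC50 and maximal response.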

For assay [4], the target named is Thyroid hormone receptor beta (Homo sapiens) (UniProt P10828). Kind of assay: qHTS assay for small molecule agonists of thyroid hormone receptor beta signaling (AID 588545). The essentials:
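Agonist activity was read as beta-lactamase CCF4 fluorescence (405 ex, 460/530 em), scaled between DMSO (0%) and 10 nM T3 (100%), then Hill-fitted for EC50 and efficacy. HEK 293 TR-UAS-bla cells in 2% charcoal/dextran FBS medium were exposed 18 h at 37 C.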

Assay [5] is described as follows: qHTS assay for small molecule activators of the p53 signaling pathway (AID 651743; active = well fitted activation curve with a large enough effect in the signal ratio, not every such curve was filed as active; the % refers to the signal ratio; also: potency is read from the fitted curve at half-maximal effect; as to activation: series mostly up to about 92 µM; % of control where 0% means no effect). The settings on record: HCT-116 p53RE-bla, beta-lactamase FRET ratio, 16 h; activation: stronger effect = higher value. The essentials:
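Screen for p53 pathway agonists uses stably transfected p53RE-bla HCT-116 cells, 4,000 per well, treated 16 h at 37 C with compounds in DMSO.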

Assay [6] is described as follows: qHTS assay for small molecule activators of the nuclear factor-kappa B (NF-kB) signaling pathway (AID 651749; active = well fitted activation curve with a large enough effect in the signal ratio; the % refers to the signal ratio; also: series mostly up to about 77 µM; % of control where 0% means no effect). Conditions: NF-kB-bla ME-180 cells, beta-lactamase FRET ratio, 16 h; activation: stronger effect = higher value. The essentials: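 Stably transfected ME-180 line; NF-kB response element upstream of beta-lactamase. Treatment: compound or DMSO, 16 hr. Detection: fluorescent FRET substrate.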

In assay [7] the target is Peroxisome proliferator-activated receptor alpha (Homo sapiens) (UniProt Q07869). Kind of assay: qHTS assay for small molecule agonists of the peroxisome proliferator-activated receptor alpha (PPARalpha) signaling pathway (AID 651778; active = well fitted curve in the direction sought with a large enough effect; an effect the other way counts as inactive or inconclusive; also: % of control where 0% means no effect). Conditions: PathHunter PPARalpha complementation, chemiluminescence, 6 h; max response: stronger effect = higher value. The essentials:
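Chemiluminescence from complemented enzyme reported PPARalpha activation in cells after 6 hr of compound treatment at 37 C. The detection reagent was incubated for 60 min at room temperature, and compounds were scored as agonists.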

The nature of assay [8]: qHTS assay for small molecule agonists of the antioxidant response element (ARE) signaling pathway measured by Nrf2-dependant transcriptional activity (AID 720636; active = well fitted curve in the direction sought with a large enough effect in the repeat runs; an effect the other way counts as inactive or inconclusive; also: % of control where 0% means no effect). The essentials:
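Nrf2-dependent transcription read as ONE-Glo luciferase signal from ARE-luc HepG2 reporter cells after 16 hr compound treatment at 37 C, 5% CO2, in assay medium with 1% dialyzed FBS.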

Assay [9] in a line: qHTS assay for small molecule agonists of the antioxidant response element (ARE) signaling pathway measured by Nrf2-dependant transcriptional activity - cell viability counter screen (AID 720653; active = well fitted curve in the direction sought with a large enough effect in the repeat runs; an effect the other way counts as inactive or inconclusive; also: % is scaled to controls: 0 for no effect and ±100 for the full control effect). Conditions: ARE-bla HepG2 viability, CellTiter-Glo ATP luminescence, 16 h; max response: stronger effect = lower value. The essentials: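 Cytotoxicity counter screen: intracellular ATP quantified by CellTiter-Glo luminescence in the same ARE-bla HepG2 plates, after 16 h compound exposure and a 2 h beta-lactamase substrate step.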

The nature of assay [10]: qHTS assay for cell viability of HEK293 cells (AID 743288; active = well fitted curve in the direction sought with a large enough effect; an effect the other way counts as inactive or inconclusive; also: % is scaled to controls: 0 for no effect and ±100 for the full control effect; nearly all actives have a fitted effect of over 50% in size). Conditions: ATP luminescence (CellTiter-Glo), 18 h; max response: stronger effect = lower value. Put shortly: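 The Tox21 protocol used parental HEK293 cells treated for 18 h at 37 C with compounds delivered by pintool; ATP-coupled luminescence after 30 min at room temperature gave viability.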
Assay [11] concerns the target Bile acid receptor (Homo sapiens) (UniProt Q96RI1). Kind of assay: qHTS assay for small molecule antagonists of farnesoid X receptor signaling (AID 588526). Also: % is scaled to controls: 0 for no effect and ±100 for the full control effect. The essentials:
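Beta-lactamase reporter antagonist mode: HEK293T FXR-UAS-bla cells, titrated compound, CDCA stimulation, 16 h 37 C, CCF4 dye 2 h RT. Data normalized to CDCA 50 uM and DMSO; Hill-fit IC50.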

The target of assay [12] is Vitamin D3 receptor (Homo sapiens) (UniProt P11473). Kind of assay: qHTS assay for small molecule antagonists of vitamin D receptor signaling (AID 588541).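 Also: receptor activated by calcitriol during compound treatment; series mostly up to about 77 µM; % is scaled to controls: 0 for no effect and ±100 for the full control effect.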 The essentials:
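Antagonist-mode beta-lactamase reporter assay: HEK293T VDR-UAS-bla cells were exposed to titrated compound alongside 1-alpha,25-dihydroxyvitamin D3 at 3 nM final for 16 h. Values were normalized to the 50 nM agonist control and DMSO basal, with IC50 and efficacy from Hill equation fits.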

The target in assay [13] is Retinoic acid receptor RXR-alpha (Homo sapiens) (UniProt P19793). Kind of assay: qHTS assay for small molecule agonists of retinoid X receptor alpha signaling (AID 588544).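 Also: 0% = DMSO basal wells and 100% = reference agonist.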
A short description of assay [14]: qHTS assay for small molecule antagonists of retinoid X receptor alpha signaling (AID 588546; active = well fitted inhibition curve with a large enough effect in the signal ratio, with a control signal flat, not every such curve was filed as active; the % refers to the signal ratio;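 also: cells stimulated with 9-cis-retinoic acid as agonist; % is scaled to controls: 0 for no effect and ±100 for the full control effect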). Conditions: HEK293T RXRa-UAS-bla, beta-lactamase ratio, antagonist mode; measured here: W530 green channel, cytotoxicity proxy. The essentials:
(§1)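 Beta-lactamase reporter inhibition, read as CCF4 fluorescence ratio (ex 405, em 460/530 nm) after 2 h at RT. HEK293T UAS-bla cells, 2500/well, were stimulated with 9-cis-RA at 500 or 100 nM final alongside test compound for 18 h at 37 C.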

Assay [15] has as its target Retinoic acid receptor RXR-alpha (Homo sapiens) (UniProt P19793). The assay is described as above. The settings on record: HEK293T RXRa-UAS-bla, beta-lactamase ratio, antagonist mode. The essentials:
as §1

In assay [16] the target is Thyroid hormone receptor beta (Homo sapiens) (UniProt P10828). Kind of assay: qHTS assay for small molecule antagonists of thyroid hormone receptor beta signaling (AID 588547; active = well fitted inhibition curve with a large enough effect in the signal ratio, with a control signal flat, not every such curve was filed as active; the % refers to the signal ratio). The settings on record: TR-UAS-bla HEK293, beta-lactamase ratio, antagonist mode, 18 h. Put shortly: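 Inhibition of T3-driven (0.4nM final) beta-lactamase reporter activity was measured over 0.59 nM to 92 uM compound after 18 h at 37 C. The cells were GripTite HEK293 TR-UAS-bla in charcoal/dextran-stripped serum, with CCF4 ratio read-out and IC50 from Hill fits.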

Assay [17] is described as follows: qHTS assay for environmental chemicals that activate the Aryl hydrocarbon Receptor (AhR) signaling pathway (AID 651777; active = well fitted curve in the direction sought with a large enough effect; an effect the other way counts as inactive or inconclusive; also: % of control where 0% means no effect; nearly all actives have a fitted effect of over 15% in size). Conditions: 1A2-DRE human hepatoma cells, luciferase, 24 h; activation: stronger effect = higher value. Put shortly:
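Luminescence (One-Glo, 30 min, room temperature) reports AhR-driven luciferase in stably transfected human hepatoma cells bearing DRE and CYP1A2 promoter. Cells (1,200/well) were treated with compound for 24 hr at 37 C in qHTS format.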

Assay [18] can be described thus: qHTS assay for cell viability of the p53RE-bla HCT-116 cell line (AID 743292; active = well fitted curve in the direction sought with a large enough effect; an effect the other way counts as inactive or inconclusive; also: % is scaled to controls: 0 for no effect and ±100 for the full control effect; nearly all actives have a fitted effect of over 55% in size). The essentials: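 ATP-based luminescent viability (CellTiter-Glo, 30 min RT) after 16 h compound treatment at 37 C of p53RE-bla HCT-116 cells, seeded at 4,000 cells/well and rested 5 h before dosing.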
Assay [19] can be described thus: qHTS assay for small molecule antagonists of peroxisome proliferator-activated receptor delta signaling (AID 588535).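 Also: cells co-treated with a PPAR-delta agonist as stimulator during compound exposure.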 Conditions: HEK293T PPARd-UAS-bla, beta-lactamase FRET ratio, 18 h; 460 nm channel. The essentials:
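Cell-based beta-lactamase assay in antagonist mode: 4000 HEK293T PPAR-delta-UAS-bla cells per well, 5 hr preincubation then 18 hr compound incubation at 37 C. IC50 obtained by Hill equation fitting.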

Assay [20] deals with Peroxisome proliferator-activated receptor delta (Homo sapiens) (UniProt Q03181). Kind of assay: qHTS assay for small molecule agonists of peroxisome proliferator-activated receptor delta signaling (AID 588534).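 Also: 0% = DMSO basal wells and 100% = positive control agonist at 10 µM.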 The essentials:
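Cell-based beta-lactamase reporter assay run in agonist mode: cells seeded and incubated 5 hrs at 37 C, compounds added and incubated 18 hrs at 37 C. CCF4 dye fluorescence read after 2 hrs at RT; EC50 and efficacy from Hill fits.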

Records with an inconclusive call do not appear. Calls of active or inactive are those of the source. Unless noted, calls follow the shape of the full dose curve.

Sequence of Peroxisome proliferator-activated receptor alpha (Homo sapiens) (Q07869 whole entry, looked up): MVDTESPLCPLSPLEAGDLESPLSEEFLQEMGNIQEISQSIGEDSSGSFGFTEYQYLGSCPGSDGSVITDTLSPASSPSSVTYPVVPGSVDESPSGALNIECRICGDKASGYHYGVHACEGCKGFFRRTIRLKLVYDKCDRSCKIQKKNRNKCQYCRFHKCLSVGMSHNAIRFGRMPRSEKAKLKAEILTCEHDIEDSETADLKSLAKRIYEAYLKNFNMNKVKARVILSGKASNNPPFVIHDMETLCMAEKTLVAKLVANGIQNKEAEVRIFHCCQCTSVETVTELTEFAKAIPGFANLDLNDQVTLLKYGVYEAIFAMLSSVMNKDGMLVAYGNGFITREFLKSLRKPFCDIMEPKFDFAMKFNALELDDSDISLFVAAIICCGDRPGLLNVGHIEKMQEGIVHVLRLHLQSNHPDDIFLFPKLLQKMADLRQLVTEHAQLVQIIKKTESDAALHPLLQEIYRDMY
Sequence of Thyroid hormone receptor beta (Homo sapiens) (P10828 whole entry, looked up): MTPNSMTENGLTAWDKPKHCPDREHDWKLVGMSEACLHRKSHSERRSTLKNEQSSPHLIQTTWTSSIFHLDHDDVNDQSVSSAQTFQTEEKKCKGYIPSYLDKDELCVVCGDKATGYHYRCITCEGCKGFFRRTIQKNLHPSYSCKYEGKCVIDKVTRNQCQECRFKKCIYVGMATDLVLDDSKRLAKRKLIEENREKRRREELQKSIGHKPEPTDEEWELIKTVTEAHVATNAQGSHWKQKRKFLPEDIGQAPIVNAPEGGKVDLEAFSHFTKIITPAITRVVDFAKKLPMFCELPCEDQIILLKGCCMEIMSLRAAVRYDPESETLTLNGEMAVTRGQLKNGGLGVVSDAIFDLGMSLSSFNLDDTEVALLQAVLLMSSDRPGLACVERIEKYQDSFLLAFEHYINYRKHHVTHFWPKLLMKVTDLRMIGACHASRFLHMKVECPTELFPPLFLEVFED
Sequence of Vitamin D3 receptor (Homo sapiens) (P11473 whole entry, looked up): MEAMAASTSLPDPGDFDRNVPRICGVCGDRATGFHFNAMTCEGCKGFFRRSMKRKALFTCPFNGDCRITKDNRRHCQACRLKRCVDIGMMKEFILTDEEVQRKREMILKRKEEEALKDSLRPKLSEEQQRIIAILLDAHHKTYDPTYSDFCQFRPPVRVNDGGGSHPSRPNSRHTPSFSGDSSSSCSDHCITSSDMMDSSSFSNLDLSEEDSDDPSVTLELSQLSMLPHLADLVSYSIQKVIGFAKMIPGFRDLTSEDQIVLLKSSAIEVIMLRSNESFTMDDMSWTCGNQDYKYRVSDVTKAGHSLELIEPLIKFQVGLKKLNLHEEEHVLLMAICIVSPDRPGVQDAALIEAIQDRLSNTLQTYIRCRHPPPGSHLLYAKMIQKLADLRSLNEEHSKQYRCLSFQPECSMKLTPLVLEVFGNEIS
Sequence of Glucocorticoid receptor (Homo sapiens) (P04150 whole entry, looked up): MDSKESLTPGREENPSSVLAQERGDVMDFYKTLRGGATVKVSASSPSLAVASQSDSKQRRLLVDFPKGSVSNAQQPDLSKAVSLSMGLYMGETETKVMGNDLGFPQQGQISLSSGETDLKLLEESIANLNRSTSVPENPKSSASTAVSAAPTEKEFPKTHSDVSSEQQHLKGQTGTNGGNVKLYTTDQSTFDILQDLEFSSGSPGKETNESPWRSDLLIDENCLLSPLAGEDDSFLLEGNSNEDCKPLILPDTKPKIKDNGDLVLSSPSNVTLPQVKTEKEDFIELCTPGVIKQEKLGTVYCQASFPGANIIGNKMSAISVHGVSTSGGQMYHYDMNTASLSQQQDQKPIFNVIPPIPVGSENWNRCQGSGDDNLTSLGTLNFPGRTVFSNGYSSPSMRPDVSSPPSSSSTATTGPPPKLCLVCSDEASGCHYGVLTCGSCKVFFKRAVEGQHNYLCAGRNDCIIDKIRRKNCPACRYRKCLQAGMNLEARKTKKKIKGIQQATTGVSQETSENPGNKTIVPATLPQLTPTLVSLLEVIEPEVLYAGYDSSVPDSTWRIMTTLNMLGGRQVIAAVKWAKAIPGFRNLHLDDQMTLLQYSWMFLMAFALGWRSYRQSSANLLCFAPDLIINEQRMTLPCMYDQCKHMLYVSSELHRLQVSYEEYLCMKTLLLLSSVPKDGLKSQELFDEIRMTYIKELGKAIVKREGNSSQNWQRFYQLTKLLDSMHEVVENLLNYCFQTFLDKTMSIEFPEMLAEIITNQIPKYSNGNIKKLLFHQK
Sequence of Retinoic acid receptor RXR-alpha (Homo sapiens) (P19793 whole entry, looked up): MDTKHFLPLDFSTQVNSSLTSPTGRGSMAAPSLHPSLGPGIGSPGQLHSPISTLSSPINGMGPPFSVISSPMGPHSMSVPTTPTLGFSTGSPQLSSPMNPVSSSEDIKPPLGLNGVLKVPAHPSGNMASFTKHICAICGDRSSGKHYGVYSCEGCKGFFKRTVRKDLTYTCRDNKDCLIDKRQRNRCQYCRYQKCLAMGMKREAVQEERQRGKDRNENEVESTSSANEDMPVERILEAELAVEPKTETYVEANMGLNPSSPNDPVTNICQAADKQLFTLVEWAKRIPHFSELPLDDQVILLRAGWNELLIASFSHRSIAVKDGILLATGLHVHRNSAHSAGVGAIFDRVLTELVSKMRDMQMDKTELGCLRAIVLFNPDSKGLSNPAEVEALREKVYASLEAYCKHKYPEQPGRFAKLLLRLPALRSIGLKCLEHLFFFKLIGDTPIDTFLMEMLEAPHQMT
Sequence of Bile acid receptor (Homo sapiens) (Q96RI1 whole entry, looked up): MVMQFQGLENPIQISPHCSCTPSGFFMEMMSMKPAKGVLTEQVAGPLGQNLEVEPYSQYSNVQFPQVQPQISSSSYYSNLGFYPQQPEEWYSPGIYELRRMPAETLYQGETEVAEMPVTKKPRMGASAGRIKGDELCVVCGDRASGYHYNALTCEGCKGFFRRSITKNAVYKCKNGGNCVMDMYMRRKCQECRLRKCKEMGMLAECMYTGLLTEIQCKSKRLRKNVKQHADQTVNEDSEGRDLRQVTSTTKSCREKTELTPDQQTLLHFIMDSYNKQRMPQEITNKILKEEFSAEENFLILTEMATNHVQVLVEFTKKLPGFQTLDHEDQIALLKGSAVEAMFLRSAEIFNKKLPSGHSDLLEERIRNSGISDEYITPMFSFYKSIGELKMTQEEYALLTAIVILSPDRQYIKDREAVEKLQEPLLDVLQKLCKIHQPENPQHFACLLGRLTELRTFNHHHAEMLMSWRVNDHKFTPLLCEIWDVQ
Sequence of Peroxisome proliferator-activated receptor delta (Homo sapiens) (Q03181 whole entry, looked up): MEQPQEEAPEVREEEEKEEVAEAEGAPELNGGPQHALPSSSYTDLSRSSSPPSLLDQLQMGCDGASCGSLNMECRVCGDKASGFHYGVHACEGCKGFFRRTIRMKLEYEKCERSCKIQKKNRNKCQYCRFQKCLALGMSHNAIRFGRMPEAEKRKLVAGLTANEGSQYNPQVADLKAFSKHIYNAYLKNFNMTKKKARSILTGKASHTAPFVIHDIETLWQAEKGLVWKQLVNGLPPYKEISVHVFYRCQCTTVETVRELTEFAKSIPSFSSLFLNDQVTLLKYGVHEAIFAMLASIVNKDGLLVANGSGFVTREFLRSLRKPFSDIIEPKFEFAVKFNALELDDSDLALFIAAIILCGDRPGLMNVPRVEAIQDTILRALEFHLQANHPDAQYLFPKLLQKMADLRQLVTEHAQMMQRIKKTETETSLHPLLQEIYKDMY

Take `CCCCCCCCCCCCC1=C(OC(C)=O)C(=O)c2ccccc2C1=O`: the activation in [1] is -0.713% (inactive); in assay [2], -3.65% (inactive); in assay [6], -0.928% (inactive). The compound was classed as inactive in assay [3]. Also, the Potency entry in [4] and in assay [8] was “inactive” in each case. Further, in assay [5], the Potency is 11.2 µM (active). Also, the max response in assay [7] is -5.69% (inactive); in assay [9] it was -15.3% (inactive); in assay [10], -22.1% (inactive).
`CCN(CC)C(=O)SCc1ccc(Cl)cc1`: the Potency entry in [11], in assay [12], in assay [13], in [4] and in assay [18] was “inactive” in each case. For the same compound, the activation was 5.41% (inactive) in [1]; -4.08% (inactive) in assay [2]; 1.13% (inactive) in assay [5]; -0.511% (inactive) in assay [6]; 2.07% (inactive) in [17]. For the same compound, the compound was called inactive in assay [3]. Besides, the max response in [14] was -13.2%; in [15], -31.3% (inactive); in assay [7], -1.35% (inactive); in assay [9], -5.19% (inactive); in assay [10] it was -14.7% (inactive). The activity change % (negative = inhibition) in [16] was 12% (inactive).
On to `CCNc1nc(NC(C)C)nc(OC)n1`, for which the Potency result in assay [11], in [12], in [13], in assay [4], in assay [8] and in assay [18] was “inactive” throughout. Besides, the activation in assay [1] is -2.29% (inactive); in assay [2], -1.69% (inactive); in [5], -0.985% (inactive); in assay [6], -1.42% (inactive); in assay [17], 0.686% (inactive). Moreover, the max response in [19] was 24.4%; in [14], -8.69%; in assay [15], 2.56% (inactive); in assay [7] it was -1.03% (inactive); in assay [9], 6.46% (inactive); in [10], 0.985% (inactive). The compound was called inactive in [3].
Consider `CC(Oc1cccc(Cl)c1)C(=O)O` (stereo not drawn), for which the Potency entry in assay [11], in [12], in assay [13], in assay [4], in [8] and in assay [18] was “inactive” in each case. Besides, the activation is 0.618% (inactive) in assay [1], -9.84% (inactive) in [2], 0.409% (inactive) in [5] and -0.19% (inactive) in [17]. For the same compound, the outcome in [20] and in [3] was inactive. Also, the max response in assay [19] is 47.7%; in assay [14], -2.12%; in assay [7], -0.485% (inactive); in [9], -0.643% (inactive); in assay [10] it was -4.52% (inactive). In addition, the activity change % (negative = inhibition) in [16] was 10.2% (inactive).
Take `CCSC(=O)N(CC)C1CCCCC1`: the Potency entry in assay [11], in assay [12], in [13], in assay [4] and in assay [8] was “inactive” in each case. Besides, the activation in assay [1] is -3.64% (inactive); in assay [2] it was -1.4% (inactive). Also, the outcome in [20] and in assay [3] was inactive. In addition, the max response in assay [14] was 12.6%; in assay [15] it was 16.6% (inactive); in assay [7], -3.86% (inactive); in [9] it was 13.6% (inactive); in assay [10] it was 10.3% (inactive).
As to `COC(C)(C)CCC[C@H](C)C/C=C/C(C)=C/C(=O)OC(C)C`, the Potency result in [13], in assay [4], in [8] and in assay [18] was “inactive” each time. Also, the max response in assay [14] is -16.5%; in assay [7] it was 0.0369% (inactive); in assay [9], -6.46% (inactive); in assay [10], -5.99% (inactive). Moreover, in [16], the activity change % (negative = inhibition) was -10.3% (inactive). The activation in [6] is 0.706% (inactive); in assay [17], -0.0877% (inactive).
